# Results from the supplement of paper PMC4466140.
# What was measured:
# Assay in all cases: SPOT peptide array binding signal intensity (averaged, normalized) (arbitrary units (background-subtracted, floor 0; scale differs between SH3 domains)); higher = stronger binding of the SH3 domain to the peptide
# [1] = target: AgAbp1
# Description: (§1)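 GST-tagged SH3 domains from S. cerevisiae (Sc), A. gossypii (Ag), C. albicans (Ca) and S. pombe (Sp) were incubated at 10 ug/ml overnight at 4 C on cellulose SPOT membranes carrying 292 synthetic 15-mer peptides mined from the S. cerevisiae proteome (cysteines replaced by serines). Binding was detected with anti-GST antibody, HRP secondary and chemiluminescence, quantified with Genespotter, and reported as normalized spot intensities averaged over biological replicates.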
# [2] = target: AgBbc1
# Description: as §1
# [3] = target: AgBem1-D1
# Description: as §1
# [4] = target: AgBzz1-D1
# Description: as §1
# [5] = target: AgBzz1-D2
# Description: as §1
# [6] = target: AgCyk3
# Description: as §1
# [7] = target: AgFus1
# Description: as §1
# [8] = target: AgHof1
# Description: as §1
# [9] = target: AgHse1
# Description: as §1
# [10] = target: AgLsb1
# Description: as §1
# [11] = target: AgLsb4
# Description: as §1
# [12] = target: AgMyo5
# Description: as §1
# [13] = target: AgNbp2
# Description: as §1
# [14] = target: AgRvs167
# Description: as §1
# [15] = target: AgSho1
# Description: as §1
# [16] = target: AgSla1-D1-D2
# Description: as §1
# [17] = target: AgSla1-D3
# Description: as §1
# [18] = target: CaAbp1-D1
# Description: as §1
# [19] = target: CaAbp1-D2
# Description: as §1
# [20] = target: CaBbc1
# Description: as §1
# [21] = target: CaBem1-D1
# Description: as §1
# [22] = target: CaBzz1-D1
# Description: as §1
# [23] = target: CaBzz1-D2
# Description: as §1
# [24] = target: CaCyk3
# Description: as §1
# [25] = target: CaFus1
# Description: as §1
# [26] = target: CaHof1
# Description: as §1
# [27] = target: CaHse1
# Description: as §1
# [28] = target: CaLsb1
# Description: as §1
# [29] = target: CaLsb4
# Description: as §1
# [30] = target: CaMyo5
# Description: as §1
# [31] = target: CaNbp2
# Description: as §1
# [32] = target: CaRvs167
# Description: as §1
# [33] = target: CaRvs167-3
# Description: as §1
# [34] = target: CaSho1
# Description: as §1
# [35] = target: CaSla1-D1-D2
# Description: as §1
# [36] = target: CaSla1-D3
# Description: as §1
# [37] = target: ScAbp1
# Description: as §1
# [38] = target: ScBbc1
# Description: as §1
# [39] = target: ScBem1-D1
# Description: as §1
# [40] = target: ScBzz1-D1
# Description: as §1
# [41] = target: ScBzz1-D2
# Description: as §1
# [42] = target: ScCyk3
# Description: as §1
# [43] = target: ScFus1
# Description: as §1
# [44] = target: ScHof1
# Description: as §1
# [45] = target: ScHse1
# Description: as §1
# [46] = target: ScLsb1
# Description: as §1
# [47] = target: ScLsb2
# Description: as §1
# [48] = target: ScLsb3
# Description: as §1
# [49] = target: ScLsb4
# Description: as §1
# [50] = target: ScMyo3
# Description: as §1
# [51] = target: ScMyo5
# Description: as §1
# [52] = target: ScNbp2
# Description: as §1
# [53] = target: ScPex13
# Description: as §1
# [54] = target: ScRvs167
# Description: as §1
# [55] = target: ScSho1
# Description: as §1
# [56] = target: ScSla1-D1-D2
# Description: as §1
# [57] = target: ScSla1-D3
# Description: as §1
# [58] = target: SpAbp1-D1
# Description: as §1
# [59] = target: SpBbc1
# Description: as §1
# [60] = target: SpBzz1-D1
# Description: as §1
# [61] = target: SpBzz1-D2
# Description: as §1
# [62] = target: SpCyk3
# Description: as §1
# [63] = target: SpHof1
# Description: as §1
# [64] = target: SpHof1-2
# Description: as §1
# [65] = target: SpHof1-3
# Description: as §1
# [66] = target: SpHse1
# Description: as §1
# [67] = target: SpLsb1
# Description: as §1
# [68] = target: SpLsb4
# Description: as §1
# [69] = target: SpMyo1
# Description: as §1
# [70] = target: SpNbp2
# Description: as §1
# [71] = target: SpPex13
# Description: as §1
# [72] = target: SpRvs167
# Description: as §1
# [73] = target: SpSla1-D1-D2
# Description: as §1
# [74] = target: SpSla1-D3
# Description: as §1
binder,measurement,setting,value
RKRRTHLRLPLIRSN,SPOT peptide array binding signal intensity,[1],23
same,SPOT peptide array binding signal intensity,[2],105
same,SPOT peptide array binding signal intensity,[3],130
same,SPOT peptide array binding signal intensity,[4],2
same,SPOT peptide array binding signal intensity,[5],34.5
same,SPOT peptide array binding signal intensity,[6],2
same,SPOT peptide array binding signal intensity,[7],1070
same,SPOT peptide array binding signal intensity,[8],107
same,SPOT peptide array binding signal intensity,[9],1100
same,SPOT peptide array binding signal intensity,[10],≤ 0
same,SPOT peptide array binding signal intensity,[11],137
same,SPOT peptide array binding signal intensity,[12],0.5
same,SPOT peptide array binding signal intensity,[13],63.8
same,SPOT peptide array binding signal intensity,[14],2.83
same,SPOT peptide array binding signal intensity,[15],37.5
same,SPOT peptide array binding signal intensity,[16],29.5
same,SPOT peptide array binding signal intensity,[17],2.25
same,SPOT peptide array binding signal intensity,[18],243
same,SPOT peptide array binding signal intensity,[19],301
same,SPOT peptide array binding signal intensity,[20],211
same,SPOT peptide array binding signal intensity,[21],41.5
same,SPOT peptide array binding signal intensity,[22],73.5
same,SPOT peptide array binding signal intensity,[23],71
same,SPOT peptide array binding signal intensity,[24],20
same,SPOT peptide array binding signal intensity,[25],1220
same,SPOT peptide array binding signal intensity,[26],0.25
same,SPOT peptide array binding signal intensity,[27],29.6
same,SPOT peptide array binding signal intensity,[28],≤ 0
same,SPOT peptide array binding signal intensity,[29],85
same,SPOT peptide array binding signal intensity,[30],0.5
same,SPOT peptide array binding signal intensity,[31],406
same,SPOT peptide array binding signal intensity,[32],19
same,SPOT peptide array binding signal intensity,[33],42
same,SPOT peptide array binding signal intensity,[34],478
same,SPOT peptide array binding signal intensity,[35],≤ 0
same,SPOT peptide array binding signal intensity,[36],4.62
same,SPOT peptide array binding signal intensity,[37],27
same,SPOT peptide array binding signal intensity,[38],31.1
same,SPOT peptide array binding signal intensity,[39],61.2
same,SPOT peptide array binding signal intensity,[40],15.5
same,SPOT peptide array binding signal intensity,[41],21.2
same,SPOT peptide array binding signal intensity,[42],98
same,SPOT peptide array binding signal intensity,[43],573
same,SPOT peptide array binding signal intensity,[44],2.75
same,SPOT peptide array binding signal intensity,[45],1680
same,SPOT peptide array binding signal intensity,[46],0.25
same,SPOT peptide array binding signal intensity,[47],1
same,SPOT peptide array binding signal intensity,[48],532
same,SPOT peptide array binding signal intensity,[49],29.8
same,SPOT peptide array binding signal intensity,[50],≤ 0
same,SPOT peptide array binding signal intensity,[51],0.625
same,SPOT peptide array binding signal intensity,[52],164
same,SPOT peptide array binding signal intensity,[53],1.12
same,SPOT peptide array binding signal intensity,[54],16.8
same,SPOT peptide array binding signal intensity,[55],1440
same,SPOT peptide array binding signal intensity,[56],268
same,SPOT peptide array binding signal intensity,[57],9.5
same,SPOT peptide array binding signal intensity,[58],91.2
same,SPOT peptide array binding signal intensity,[59],2.5
same,SPOT peptide array binding signal intensity,[60],189
same,SPOT peptide array binding signal intensity,[61],≤ 0
same,SPOT peptide array binding signal intensity,[62],2
same,SPOT peptide array binding signal intensity,[63],299
same,SPOT peptide array binding signal intensity,[64],9
same,SPOT peptide array binding signal intensity,[65],1060
same,SPOT peptide array binding signal intensity,[66],622
same,SPOT peptide array binding signal intensity,[67],0.5
same,SPOT peptide array binding signal intensity,[68],260
same,SPOT peptide array binding signal intensity,[69],9
same,SPOT peptide array binding signal intensity,[70],350
same,SPOT peptide array binding signal intensity,[71],13
same,SPOT peptide array binding signal intensity,[72],9.33
same,SPOT peptide array binding signal intensity,[73],≤ 0
same,SPOT peptide array binding signal intensity,[74],≤ 0
LKVTPGRRAPTISKI,SPOT peptide array binding signal intensity,[1],22
same,SPOT peptide array binding signal intensity,[2],41
same,SPOT peptide array binding signal intensity,[3],63.5
same,SPOT peptide array binding signal intensity,[4],81
same,SPOT peptide array binding signal intensity,[5],24
same,SPOT peptide array binding signal intensity,[6],3
same,SPOT peptide array binding signal intensity,[7],22
same,SPOT peptide array binding signal intensity,[8],15
same,SPOT peptide array binding signal intensity,[9],18.5
same,SPOT peptide array binding signal intensity,[10],≤ 0
same,SPOT peptide array binding signal intensity,[11],≤ 0
same,SPOT peptide array binding signal intensity,[12],5.5
same,SPOT peptide array binding signal intensity,[13],1920
same,SPOT peptide array binding signal intensity,[14],1.17
same,SPOT peptide array binding signal intensity,[15],≤ 0
same,SPOT peptide array binding signal intensity,[16],7.5
same,SPOT peptide array binding signal intensity,[17],1
same,SPOT peptide array binding signal intensity,[18],435
same,SPOT peptide array binding signal intensity,[19],160
same,SPOT peptide array binding signal intensity,[20],247
same,SPOT peptide array binding signal intensity,[21],5
same,SPOT peptide array binding signal intensity,[22],154
same,SPOT peptide array binding signal intensity,[23],148
same,SPOT peptide array binding signal intensity,[24],18
same,SPOT peptide array binding signal intensity,[25],≤ 0
same,SPOT peptide array binding signal intensity,[26],0.5
same,SPOT peptide array binding signal intensity,[27],0.5
same,SPOT peptide array binding signal intensity,[28],≤ 0
same,SPOT peptide array binding signal intensity,[29],≤ 0
same,SPOT peptide array binding signal intensity,[30],6.25
PVLPPPRSPNRPTLS,SPOT peptide array binding signal intensity,[61],≤ 0
same,SPOT peptide array binding signal intensity,[62],1
same,SPOT peptide array binding signal intensity,[63],7.5
same,SPOT peptide array binding signal intensity,[64],12.5
same,SPOT peptide array binding signal intensity,[65],46.5
same,SPOT peptide array binding signal intensity,[66],108
same,SPOT peptide array binding signal intensity,[67],866
same,SPOT peptide array binding signal intensity,[68],3730
same,SPOT peptide array binding signal intensity,[69],71.2
same,SPOT peptide array binding signal intensity,[70],8
same,SPOT peptide array binding signal intensity,[71],≤ 0
same,SPOT peptide array binding signal intensity,[72],1240
same,SPOT peptide array binding signal intensity,[73],≤ 0
same,SPOT peptide array binding signal intensity,[74],≤ 0
